Consider ten molecules from PMC5540273 (PLoS ONE, 2017).

One experiment concerns MERTK. The settings on record: concentration: 1 μM, replicates: in singlicate; n = 1.
Another experiment concerns MET. To be noted: concentration: 1 μM, replicates: in singlicate; n = 1.
The test system of another experiment is T1, MINK.
T1 construct: gene MINK1
To be noted: concentration: 1 μM, replicates: in singlicate, n = 1.

For another experiment, the system named is MKK7. To be noted: concentration: 1 μM, replicates: in singlicate, n = 1.
A further experiment deals with MKNK1. The settings on record: concentration: 1 μM, replicates: in singlicate; n = 1.
Another experiment deals with MKNK2. To be noted: concentration: 1 μM, replicates: in singlicate, n = 1.
The test system of another experiment is T2, MLCK.
T2 construct: gene MYLK3
The settings on record: concentration: 1 μM, replicates: in singlicate; n = 1.

For a further experiment, the system named is T3, MLK1.
T3 construct: gene MAP3K9
To be noted: concentration: 1 μM, replicates: in singlicate; n = 1.

For another experiment, the system named is MLK2. The settings on record: concentration: 1 μM, replicates: in singlicate, n = 1.
The subject of the next experiment is MLK3. To be noted: concentration: 1 μM, replicates: in singlicate, n = 1.
In a further experiment the test system is MRCKA. To be noted: concentration: 1 μM, replicates: in singlicate, n = 1.
In another experiment the test system is T4, MRCKB.
T4 construct: gene CDC42BPB
The settings on record: concentration: 1 μM, replicates: in singlicate; n = 1.

In a further experiment the test system is MST1R. The settings on record: concentration: 1 μM, replicates: in singlicate, n = 1.
The subject of a further experiment is T5, MST1.
T5 construct: gene STK4
To be noted: concentration: 1 μM, replicates: in singlicate; n = 1.

For another experiment, the system named is T6, MST2.
T6 construct: gene STK3
To be noted: concentration: 1 μM, replicates: in singlicate, n = 1.

The test system of another experiment is T7, MST3.
T7 construct: gene STK24
The settings on record: concentration: 1 μM, replicates: in singlicate; n = 1.

The test system of the next experiment is MST4. The settings on record: concentration: 1 μM, replicates: in singlicate; n = 1.
The test system of another experiment is MTOR. To be noted: concentration: 1 μM, replicates: in singlicate, n = 1.
The test system of a further experiment is MUSK. The settings on record: concentration: 1 μM, replicates: in singlicate; n = 1.
The test system of a further experiment is MYLK2. The settings on record: concentration: 1 μM, replicates: in singlicate; n = 1.

Several values for one entry are separate records, joined by “and”; a condition that tells them apart may be missing. Identical values can stand only once. Like-named read-outs stand apart in the source and are kept apart here.
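Note: KINOMEscan kinase panel screen.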

Regarding `CC(C)(C)c1ccc(-n2cnc3c(N)ncnc32)cc1` [SKF-97263], the “%Inh” value in the experiment with MERTK was determined as 41%; in the experiment with MET, 0%; in the experiment on MINK it was 14%; in the experiment on MKK7, 6%; with MKNK1 it was 0%; with MKNK2 it was 29%. The “%Inh” value is listed as 4% in the experiment on MLCK; 2% in the experiment on MLK1; 61% with MLK2; 0% in the experiment with MLK3; 0% in the experiment with MRCKA; 3% in the experiment with MRCKB. Moreover, the “%Inh” value in the experiment with MST1R is 17%; in the experiment on MST1 it was 13%; in the experiment on MST2, 18%; in the experiment with MST3, 0%; in the experiment with MST4 it was 0%; in the experiment on MTOR, 15%. The “%Inh” value with MUSK and in the experiment on MYLK2 was 0% throughout.

With `Fc1cccc(COc2ccc(Nc3ncnc4nn5ccccc5c34)cc2Cl)c1` [GW689066], the “%Inh” value was 6% in the experiment on MERTK; 0% with MET; 0% in the experiment with MINK; 0% in the experiment with MKK7; 4% in the experiment on MKNK1; 0% in the experiment with MKNK2. In addition, the “%Inh” value in the experiment on MLCK was determined as 4%; in the experiment on MLK1, 0%; with MLK2 it was 0%; in the experiment on MLK3 it was 0%; in the experiment with MRCKA, 0%; with MRCKB, 0%. Besides, the “%Inh” value in the experiment on MST1R was 6%; in the experiment with MST1, 0%; in the experiment on MST2, 0%; with MST3 it was 0%; with MST4 it was 0%; in the experiment with MTOR it was 3%. Also, the “%Inh” value in the experiment on MUSK and in the experiment on MYLK2 was 0% throughout.

Regarding `COc1ccc(-c2nc3n(c2-c2ccncc2)CCC3)cc1` [SKF-104493], the “%Inh” value in the experiment with MERTK was 0%; in the experiment with MET, 0%; in the experiment with MINK (1 µM) it was 5% and 19%; in the experiment on MKK7 (1 µM), 14% and 19%; in the experiment with MKNK1, 0%; in the experiment on MKNK2 (1 µM), 19% and 0%. Besides, the “%Inh” value is 0% with MLCK; 0% with MLK1; 0% and 4% in the experiment with MLK2 (1 µM); 9% and 24% in the experiment with MLK3 (1 µM); 0% and 2% in the experiment on MRCKA (1 µM); 0% in the experiment with MRCKB. Besides, the “%Inh” value was 19% and 14% in the experiment on MST1R (1 µM); 0% with MST1; 4% and 16% in the experiment with MST2 (1 µM); 0% with MST3; 0% in the experiment with MST4; 0% and 11% with MTOR (1 µM). For the same molecule, the “%Inh” value in the experiment with MUSK came to 3%; in the experiment with MYLK2, 0%.

Turning to `COc1ccc(-c2oc3ncnc(N)c3c2-c2ccc(OC)cc2)cc1` [SB-589132], the “%Inh” value with MERTK amounted to 29%; in the experiment with MET, 0%; in the experiment with MINK, 0%; in the experiment on MKK7 it was 0%; in the experiment on MKNK1, 25%; with MKNK2, 41%. Moreover, the “%Inh” value with MLCK is given as 23%; in the experiment on MLK1, 0%; with MLK2, 0%; with MLK3, 0%; in the experiment on MRCKA, 0%; with MRCKB, 0%. The “%Inh” value with MST1R came to 46%; in the experiment on MST1, 7%; with MST2, 0%; with MST3, 0%; in the experiment with MST4, 0%; in the experiment with MTOR it was 75%. Besides, the “%Inh” value came out at 17% with MUSK and 0% in the experiment on MYLK2.

As for `O=C(Nc1ccccc1F)NC1CCN(c2ccnc(Nc3ccc(F)cc3)n2)C1` (centres unmarked) [GSK1379722], the “%Inh” value stood at 6% in the experiment with MERTK; 0% with MET; 0% in the experiment with MINK; 0% in the experiment on MKK7; 7% in the experiment on MKNK1; 23% with MKNK2. The “%Inh” value is given as 10% in the experiment on MLCK; 0% with MLK1; 0% with MLK2; 9% in the experiment with MLK3; 15% with MRCKA; 0% in the experiment with MRCKB. Also, the “%Inh” value amounted to 38% with MST1R; 0% in the experiment on MST1; 0% in the experiment on MST2; 0% with MST3; 0% in the experiment on MST4; 17% with MTOR. For the same molecule, the figures for the “%Inh” value in the experiment on MUSK and in the experiment on MYLK2 were 2% and 12%, respectively.

`COc1ccc(Nc2nccc(N3CCC(NC(=O)Nc4ccc5c(c4)OCO5)C3)n2)cc1` (centres unmarked) [GSK1379745]: the “%Inh” value is recorded as 34% in the experiment on MERTK; 20% in the experiment on MET; 3% in the experiment on MINK; 24% with MKK7; 21% in the experiment with MKNK1; 6% in the experiment on MKNK2. Also, the “%Inh” value was 31% in the experiment with MLCK; 6% with MLK1; 19% in the experiment with MLK2; 38% with MLK3; 11% in the experiment on MRCKA; 0% with MRCKB. For the same molecule, the “%Inh” value in the experiment on MST1R is 0%; in the experiment on MST1, 6%; in the experiment with MST2, 0%; in the experiment with MST3, 32%; in the experiment with MST4 it was 0%; in the experiment with MTOR, 35%. Further, the “%Inh” value is listed as 17% in the experiment with MUSK and 6% with MYLK2.

In the case of `O=c1cc(N2CCOCC2)nc2n(Cc3cccc(Cl)c3)ccn12` [GSK2296823], the “%Inh” value turned out to be 15% with MERTK; 0% in the experiment with MET; 0% with MINK; 12% with MKK7; 0% with MKNK1; 15% in the experiment on MKNK2. Moreover, the “%Inh” value in the experiment with MLCK worked out at 0%; with MLK1, 0%; in the experiment on MLK2, 19%; with MLK3, 0%; with MRCKA, 7%; with MRCKB, 16%. Besides, the “%Inh” value in the experiment on MST1R is on record as 17%; with MST1, 0%; with MST2 it was 11%; with MST3, 0%; with MST4 it was 0%; in the experiment with MTOR, 62%. Moreover, the “%Inh” value in the experiment on MUSK was 11%; with MYLK2 it was 2%.

On to `FC(F)(F)c1cc(Nc2nccc(-c3c(-c4ccc(Cl)cc4)nn4ncccc34)n2)ccc1Cl` [GW829351], for which the “%Inh” value worked out at 11% in the experiment on MERTK; 0% in the experiment on MET; 0% with MINK; 0% in the experiment on MKK7; 0% in the experiment with MKNK1; 0% in the experiment with MKNK2. Also, the “%Inh” value is recorded as 10% with MLCK; 0% in the experiment on MLK1; 4% in the experiment on MLK2; 0% in the experiment with MLK3; 0% in the experiment on MRCKA; 9% in the experiment with MRCKB. Further, the “%Inh” value in the experiment on MST1R was found to be 0%; in the experiment on MST1, 0%; in the experiment on MST2, 3%; in the experiment with MST3 it was 0%; in the experiment on MST4 it was 0%; in the experiment with MTOR, 0%. The “%Inh” value in the experiment with MUSK and with MYLK2 was 0% in each case.

On to `Cc1ccc(NC(=O)c2cccc(C#N)c2)cc1-c1ccc(C(=O)Nc2ccncc2)cc1` [GSK1398463], for which the “%Inh” value in the experiment with MERTK is 0%; in the experiment on MET, 0%; in the experiment on MINK, 0%; with MKK7, 0%; in the experiment on MKNK1, 0%; with MKNK2 it was 23%. The “%Inh” value in the experiment on MLCK turned out to be 0%; in the experiment with MLK1, 0%; in the experiment with MLK2 it was 24%; in the experiment on MLK3 it was 0%; with MRCKA, 3%; with MRCKB, 8%. Besides, the “%Inh” value with MST1R was 38%; with MST1, 0%; in the experiment with MST2, 0%; in the experiment with MST3 it was 0%; with MST4 it was 0%; in the experiment on MTOR it was 4%. The “%Inh” value in the experiment on MUSK came out at 10%; in the experiment with MYLK2 it was 26%.

On to `Fc1ccc(-c2ncn(CCCNCc3ccccc3)c2-c2ccncc2)cc1`, for which the “%Inh” value came out at 35% with MERTK; 0% in the experiment on MET; 3% in the experiment with MINK; 10% with MKK7; 28% in the experiment with MKNK1; 0% in the experiment on MKNK2. Also, the “%Inh” value is reported as 0% with MLCK; 4% in the experiment on MLK1; 0% with MLK2; 0% in the experiment with MLK3; 0% with MRCKA; 18% with MRCKB. Further, the “%Inh” value in the experiment with MST1R came to 18%; in the experiment on MST1, 2%; in the experiment on MST2, 39%; with MST3, 11%; with MST4, 0%; in the experiment on MTOR it was 11%. The “%Inh” value was found to be 9% with MUSK and 0% in the experiment on MYLK2.
